Screening results (PubChem)
BAZ2B inh = inhibitors of human BAZ2B bromodomain | 4.4% of 360,000 active | AID 504333 | Q9UIF8 | Potency, µM (doses to about 114 µM), for the others: top-dose activity change, negative = inhibition, most hits filed as inhibitors | AlphaScreen BAZ2B-H3K14Ac peptide displacement; note: potency is the fitted concentration of half-maximal effect; % is set by controls: 0 for no effect and ±100 for the full control effect; nearly all actives have a fitted effect of over 60% in size
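AlphaScreen luminescence quantifies BAZ2B engagement of H3K14Ac peptide; the protein and biotinylated peptide are both at 50 nM final, buffer PBS pH 7.4 with 0.01% Tween-20, all steps at room temperature.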
CtBP-E1A inh = inhibitors of CtBP/E1A interaction; AlphaScreen GST-E1A/His-CtBP binding, 1536-well; active compounds read low; activity change, % (test concentration not listed); 0.49% of 340,000 active; AID 651724; in the data active = activity change below about -65%; inconclusive = mostly about -30% to -63%; note: % is set by controls: 0 for no effect and ±100 for the full control effect
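Homogeneous bead-based format: GST-tagged E1A captured on glutathione donor beads, His-tagged CtBP on nickel acceptor beads; compounds precede bead addition by 2 h at 37 °C.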
HP1b binding inh = blocks HP1-beta chromodomain binding to methylated histone tails; AlphaScreen HP1-beta / biotin-H3K9me3 peptide binding; AID 540317; 0.56% of 390,000 active; Potency, µM (top dose mostly 114 µM), for inactives: at the top dose activity change, negative = inhibition, usual class: inhibitors; note: potency is the fitted concentration of half-maximal effect; nearly all actives have a fitted effect of over 70% in size
Target sequence (P83916 whole entry, looked up): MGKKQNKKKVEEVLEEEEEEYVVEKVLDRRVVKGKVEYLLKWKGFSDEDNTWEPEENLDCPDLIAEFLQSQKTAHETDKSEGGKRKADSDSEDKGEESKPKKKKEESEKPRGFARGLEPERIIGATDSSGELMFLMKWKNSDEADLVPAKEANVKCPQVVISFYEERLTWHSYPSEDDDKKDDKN
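Compound inhibition of the preformed complex between 50 nM HP1-beta and 50 nM biotinylated H3K9me3 peptide was read by AlphaScreen. Buffer was PBS pH 7.4 with 0.01% Tween-20. Incubations ran 30 min at room temperature, with 10 ug/mL donor/acceptor beads.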
Six1-Eya2 blk = Six1/Eya2 interaction inhibition | Q15475+O00167 | AlphaScreen GST-Six1/His-Eya2 binding, biochemical; active compounds read low | activity change, % (no concentration beside the values) | 0.56% of 360,000 active; in the data active = activity change below about -65%; inconclusive = mostly about -30% to -63%; note: % is set by controls: 0 for no effect and ±100 for the full control effect
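AlphaScreen with GST-Six1 and His-Eya2 (5X mix: 250 nM and 500 nM), glutathione donor and nickel acceptor beads; buffer 50 mM Tris pH 8.0, 300 mM NaCl, 1 mM TCEP; 1 h at 37 C in the dark.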
JMJD2A Tudor inh = inhibitors of human JMJD2A Tudor domain. O75164. AlphaScreen JMJD2A-Tudor / H3K4me3 peptide binding. Potency, µM (doses to about 114 µM), without a hit: at the top dose activity change, negative = inhibition, actives largely listed as inhibitors. 4.4% of 390,000 active. AID 504339; note: potency is the fitted concentration of half-maximal effect; % is set by controls: 0 for no effect and ±100 for the full control effect; nearly all actives have a fitted effect of over 50% in size
G9a block = blocks human histone lysine methyltransferase G9a; 8.8% of 350,000 active; Potency, µM (series often up to 102 µM), without a hit: top-dose activity, negative = inhibition, actives largely listed as inhibitors; Q96KQ7; G9a H3K9 monomethylation, AlphaScreen, 2 h; note: potency is the fitted concentration of half-maximal effect; % is set by controls: 0 for no effect and ±100 for the full control effect; nearly all actives have a fitted effect of over 75% in size
Target sequence (Q96KQ7 913-1193 limits assumed): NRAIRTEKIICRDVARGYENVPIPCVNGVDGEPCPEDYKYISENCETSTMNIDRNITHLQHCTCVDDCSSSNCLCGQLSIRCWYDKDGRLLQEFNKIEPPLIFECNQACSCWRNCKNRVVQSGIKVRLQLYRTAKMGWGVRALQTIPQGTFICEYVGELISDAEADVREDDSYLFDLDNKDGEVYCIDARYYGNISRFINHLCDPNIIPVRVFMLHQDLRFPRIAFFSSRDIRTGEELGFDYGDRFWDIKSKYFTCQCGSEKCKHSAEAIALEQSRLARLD
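Using a bead-based AlphaScreen, monomethylated H3K9 product from 2 h room-temperature reactions (G9a 20 nM, peptide 500 nM, SAM 20 uM) was detected with 0.5 ug/mL rabbit anti-H3K9me1 antibody.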
An asterisk follows results filed as active; i = inactive; ? = inconclusive; / = no result shown; [ ] = dose if it differs, or a comment. An excerpt weighted towards active compounds, which were near 10% of everything screened. Unless noted, calls come from the whole dose curve; as a rule, active = well fitted inhibition curve with a large enough effect; inconclusive = small, poorly fitted or top-dose-only effect; inactive = no such curve, though single readings can be large or run the other way.

SMILES	BAZ2B inh	CtBP-E1A inh	HP1b binding inh	Six1-Eya2 blk	JMJD2A Tudor inh	G9a block
Cc1ccc(-c2csc(/C(C#N)=C/Nc3ccc4c(c3)OCCO4)n2)cc1	-22.3%	/	18.3%	-1.5	-21.4%	-14.3%
O=C(Cn1cnc2sc(-c3ccccc3)cc2c1=O)NCc1ccccc1	13.7%	-4.9	4.9%	4.0	-25.0%	?
O=C(CSc1nc2ccccc2n1S(=O)(=O)c1ccccc1)N1CCCC1	1.5%	2.8	24.8%	-2.5	-2.1%	50.1µM*
CCc1ccc(C(=O)CSc2nc(-c3ccccc3)nc3c2CCCC3)cc1	6.9%	/	91.4%	/	20.4%	18.6%[59 µM]
NS(=O)(=O)c1ccc(NN=C2CCN(Cc3ccccc3)CC2)c([N+](=O)[O-])c1	7.8%	1.1	4.7%	0.4	-24.8%	44.7µM*
CC(CN1CC(=O)NC(=O)C1)N1CC(=O)NC(=O)C1 (configuration not stated)	/	1.0	/	0.7	/	2.82µM*
O=C(CCN1CCN(C(c2ccccc2)c2ccccc2)CC1)N/N=C/c1ccc(O)cc1O	?	-73.4*	-32.4%	-11.3	63.1µM*	?
CC(C)(C)OC(=O)Cc1nnc(-c2cc3ccccc3[nH]2)o1	/	/	/	/	-1.4%	/
COc1ccc(S(=O)(=O)NCC(=O)Nc2ccc3c(c2)OCCO3)cc1OC	17.3%	8.6	36.5%	2.0	-11.0%	50.1µM*
COc1cccc(C2=CC(c3ccccc3)n3ncnc3N2)c1 (configuration not stated)	56.2µM*	/	/	/	/	?
COc1ccc2nc(N3CCCCC3)c(C#N)cc2c1	i	42.9	i	74.9	435.0%	i
CN(C)c1ccc(NC(=O)CN2CCN(CC(=O)Nc3ccc(Br)cc3)CC2)cc1	-14.7%	/	20.3%[57 µM]	/	-22.6%	8.91µM*
CCOC(=O)c1c(NC(=O)CSc2nnc(-c3ccccc3C)n2C)sc(C(C)=O)c1C	50.1µM*	-25.1	-16.9%	-11.5	-31.0%	?
COCCNC(=O)CCCn1c(SCC(=O)c2ccc(Br)cc2)nc2c(sc3ccccc32)c1=O	-14.0%	/	17.7%	/	-11.4%	3.8%[59 µM]
CCc1nnc(NC(=O)CSc2nnc(CSc3nc(C)cc(C)n3)o2)s1	-7.6%	?	24.5%	-24.6	-23.9%	39.8µM*
CCc1ccc(NC(=O)N(Cc2cn(CC)c3ccccc23)C2CCCCC2)cc1	/	/	19.7%	/	-31.3%	-39.9%[59 µM]
O=C(CSc1n[nH]c(-c2ccc(Br)cc2)n1)NC1CCCC1	/	-0.5	40.5%	-6.2	3.4%	/
COc1ccc(Cl)cc1-n1nnc(-c2nsc(NC(=O)c3ccccc3Cl)n2)c1C	14.7%	/	29.9%	/	-1.7%	2.3%[59 µM]
CCOC(=O)c1ccccc1N/C=C/C(=O)c1cccs1	18.4%	9.6	85.3%	-15.1	16.4%	31.6µM*
COc1ccc(Cl)cc1NC(=O)Cn1cnc2sc(C)c(S(=O)(=O)N3CCN(c4ccccc4OC)CC3)c2c1=O	-1.3%	/	7.9%	/	-14.7%	-8.4%[59 µM]
CN(C)c1ccc(CNC(=O)C2CCN(S(=O)(=O)c3ccc4c(ccn4C)c3)CC2)cc1	?	/	9.7%[57 µM]	/	?	?
Cc1ccccc1CNC(=O)CN(c1cccc(C)c1C)S(C)(=O)=O	-3.0%	/	75.1%	/	-5.4%	4.6%[59 µM]
CC(NS(=O)(=O)c1ccc2ccccc2c1)c1ccccn1 (configuration not stated)	/	-29.2	28.2%	-12.9	50.1µM*	/
COc1ccc(CNC(=O)Cc2c(C)c3cc4c(C)coc4c(C)c3oc2=O)cc1	-2.6%	/	54.5%	/	-7.2%	0.2%[59 µM]
Cc1ccccc1Cn1ccn(-c2ccc(F)c(F)c2)c(=O)c1=O	-30.9%	/	23.2%	/	-27.0%	?
SMILES	BAZ2B inh	CtBP-E1A inh	HP1b binding inh	Six1-Eya2 blk	JMJD2A Tudor inh	G9a block
O=C(N/N=C/c1oc(O)c2ccccc12)c1ccccc1O	-7.8%	/	-17.1%	-24.1	-16.0%	35.5µM*
Nc1ccccc1C(=O)/C=C/c1ccc2c(c1)OCO2	14.1µM*	0.1	?	0.1	44.7µM*	39.8µM*
COc1ccc(CNC(=O)CCC(=O)Nc2cccnc2)cc1	1.4%	-1.9	41.6%	1.9	-2.8%	39.8µM*
CC(C)c1cc(Nc2cccc(O)c2)cc(C(C)C)c1O	31.6µM*	/	/	/	/	?
Cc1nn(-c2ccc(N3CCCCC3)nn2)c(C)c1CCC(=O)NCc1ccc(Cl)cc1	?	/	101.4%	/	?	10.8%[59 µM]
O=C(Nc1cccc(C(F)(F)F)c1)Oc1ccc(Cl)c2cccnc12	17.8µM*	-96.4*	2.5%[57 µM]	-70.1*	39.8µM*	132.1%
C=CCOc1c(Br)cc(CNn2nnnc2N)cc1OCC	2.8%	-3.2	34.9%	-9.1	9.9%	-41.6%[59 µM]
Cc1ccc(NC(=O)Cn2c(=O)n(CCc3ccccc3)c(=O)c3sc4ccccc4c32)cc1C	-9.9%	/	9.4%	/	-11.3%	-19.5%[59 µM]
CCOc1ccc(-c2nc(SCC(=O)NCCOC)c(-c3ccc(OC)c(OC)c3)[nH]2)cc1	?	/	-10.6%	/	-28.8%	-22.7%[59 µM]
CCOC(=O)c1sc2nc3n(c(=O)c2c1C)CCC(C)CC3 (configuration not stated)	10.9%	6.6	-10.1%	3.9	-13.5%	10µM*
CC(C)c1ccc(NC(=O)C(c2ccccc2)N(Cc2ccco2)C(=O)CC2NC(=O)NC2=O)cc1 (configuration not stated)	?	-1.7	-8.0%	-3.2	-34.4%	14.1µM*
CCCC(=O)Nc1sc(Cc2ccccc2)c(C)c1C(N)=O	-25.5%	-8.1	?	-8.6	-22.5%	3.55µM*
O=C(O)c1ccc2c(c1)CC(c1ccccc1)OC2=O (configuration not stated)	3.6%	-0.3	28.5%	4.0	-8.8%	?
COc1ccc(C)cc1NC(=O)N1CCN(c2cc(-c3noc(C)n3)ccc2C)CC1	7.7%	/	19.4%[57 µM]	/	-22.9%	44.4%[59 µM]
C(=N\Nc1nc(-c2ccccn2)nc2ccccc12)/c1ccccc1	50.1µM*	-29.0	12.3%	?	?	-16.4%
Cn1c(=O)c2c(SCC(=O)NCC3CCCO3)nc(-c3cccs3)nc2n(C)c1=O (configuration not stated)	-0.5%	/	/	/	/	50.1µM*
CCCCn1c(N)c(N(CC(C)C)C(=O)C2CCN(S(=O)(=O)c3ccc(C)cc3)CC2)c(=O)[nH]c1=O	-5.1%	-0.4	13.8%	6.3	-11.0%	9.9%[0.501 µM]
CCCNC(=O)OCc1cccnc1Sc1ccc(C)cc1	14.8%	8.9	4.2%	0.9	44.7µM*	29.2%
